From PubChem
Only some compounds are listed: those with a hit (about 3.4% of all), similar ones and a draw of the others.
FBW7 activator: activators of human E3 ligase FBW7. Q969H0. AlphaScreen FBW7–phospho-cyclin E peptide binding, activator screen. normalized activity (activation), % at 26.1 µM. actives 0.13% (n = 650,000). AID 1259310; in the data active means normalized activity above about 1.9%;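 further: purified mutant Fbw7 with reduced substrate affinity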
GPR151 ag: activates the human receptor GPR151. Q8TDV0. PathHunter beta-arrestin GPR151 cells, luminescence. activation, % at 11.2 µM. actives 1% (n = 650,000). AID 1508602; in the data active means activation above about 4.9%
Target sequence (Q8TDV0 whole entry, looked up): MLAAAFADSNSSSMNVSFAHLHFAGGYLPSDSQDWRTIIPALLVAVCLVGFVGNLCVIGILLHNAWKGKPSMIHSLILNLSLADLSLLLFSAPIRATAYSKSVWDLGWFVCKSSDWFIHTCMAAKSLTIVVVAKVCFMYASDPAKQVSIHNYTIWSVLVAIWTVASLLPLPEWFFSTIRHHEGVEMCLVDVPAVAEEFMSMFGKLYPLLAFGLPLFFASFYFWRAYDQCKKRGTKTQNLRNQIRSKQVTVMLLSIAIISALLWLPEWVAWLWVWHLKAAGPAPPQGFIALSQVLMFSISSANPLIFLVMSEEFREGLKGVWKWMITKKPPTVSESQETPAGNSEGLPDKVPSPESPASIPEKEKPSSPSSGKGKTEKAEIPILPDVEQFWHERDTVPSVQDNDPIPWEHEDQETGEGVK
TEAD-YAP inh: TEAD-YAP interaction inhibition. HEK-TIYL cells, TEAD-Gal4/YAP UAS-luciferase luminescence. inhibition, % at 9.12 µM. actives 1.4% (n = 640,000). AID 1259422; in the data active means inhibition above about 32%
MITF primary: blocks human microphthalmia-associated transcription factor; O75030; AlphaScreen MITF homodimerization, bead proximity signal; inhibition, % at 2.6 µM; actives 0.91% (n = 650,000); AID 1259374; in the data active means inhibition above about 50%
Hits are given with their value.

How did Cc1ccc2c(c1)sc1nc(-c3cc4ccccc4oc3=O)cn12 do in these assays?
FBW7 activator: inactive; GPR151 ag: inactive; TEAD-YAP inh: 66; MITF primary: inactive

Results for O=[N+]([O-])c1cc2c(c(CN(Cc3ccco3)S(=O)(=O)c3ccccc3F)c1)OCOC2 ?
FBW7 activator: inactive; GPR151 ag: inactive; TEAD-YAP inh: 47; MITF primary: inactive

What do the screens show for `CC(C)(C)C(=O)COc1ccc2c(C(F)(F)F)cc(=O)oc2c1`?
FBW7 activator: inactive; GPR151 ag: inactive; TEAD-YAP inh: inactive; MITF primary: inactive

How did CC(C)CC(=O)Nc1ccc(Cl)cc1NC(=O)CC(C)C do in these assays?
FBW7 activator: inactive; GPR151 ag: inactive; TEAD-YAP inh: inactive; MITF primary: inactive

What do the screens show for `Cc1ccc(CNc2nc3ccccc3s2)s1`?
FBW7 activator: inactive; GPR151 ag: inactive; TEAD-YAP inh: 66; MITF primary: inactive

How did Cc1ccc(-c2nc3ccccc3s2)cc1[N+](=O)[O-] do in these assays?
FBW7 activator: inactive; GPR151 ag: inactive; TEAD-YAP inh: inactive; MITF primary: inactive

Results for COC(=O)c1ccccc1NC(=O)c1ccccc1OC ?
FBW7 activator: inactive; GPR151 ag: inactive; TEAD-YAP inh: inactive; MITF primary: inactive

What do the screens show for `O=C(N/N=C/c1ccccn1)c1ccc([N+](=O)[O-])cc1Cl`?
FBW7 activator: inactive; GPR151 ag: inactive; TEAD-YAP inh: inactive; MITF primary: inactive

Results for O=[N+]([O-])c1cc(Cl)c(Sc2nc3ccccc3s2)c(Cl)c1 ?
FBW7 activator: inactive; GPR151 ag: inactive; TEAD-YAP inh: 48.9; MITF primary: inactive

Results for CCN1CCCC(CN(C)C(=O)CN2Cc3ccc(OC)cc3OC(C)C2)C1 (centres undefined) ?
FBW7 activator: inactive; GPR151 ag: inactive; TEAD-YAP inh: inactive; MITF primary: inactive

Results for O=S(=O)(NC1CCCC1)c1cccc(-c2nnc(-c3ccccc3)o2)c1 ?
FBW7 activator: inactive; GPR151 ag: inactive; TEAD-YAP inh: 33; MITF primary: inactive

What do the screens show for `CCSc1nc(N)c(C#N)c(CC)c1C#N`?
FBW7 activator: inactive; GPR151 ag: inactive; TEAD-YAP inh: inactive; MITF primary: inactive

What do the screens show for `O=C1CCCN1c1ccc(S(=O)(=O)Oc2cccc([N+](=O)[O-])c2)cc1`?
FBW7 activator: inactive; GPR151 ag: inactive; TEAD-YAP inh: 52; MITF primary: inactive

Results for c1cc(Nc2ccnc(Nc3ccc(N4CCOCC4)cc3)n2)c2ccncc2c1 ?
FBW7 activator: 2.6; GPR151 ag: inactive; TEAD-YAP inh: inactive; MITF primary: inactive

Results for Cc1c(C#N)c(NC(=O)CCl)n(Cc2ccco2)c1C ?
FBW7 activator: inactive; GPR151 ag: inactive; TEAD-YAP inh: 32.1; MITF primary: inactive

Results for Cc1cc(C)n(-c2cc(NCCNC(=O)Nc3cccc(F)c3C)ncn2)n1 ?
FBW7 activator: inactive; GPR151 ag: inactive; TEAD-YAP inh: inactive; MITF primary: inactive

How did Cc1nc2ccccn2c1C(=O)N1CCn2c1nc1ccccc12 do in these assays?
FBW7 activator: inactive; GPR151 ag: inactive; TEAD-YAP inh: inactive; MITF primary: inactive

What do the screens show for `CC(C)(O)C#Cc1ccc(C(=O)NCCc2ccccc2)cc1`?
FBW7 activator: inactive; GPR151 ag: inactive; TEAD-YAP inh: inactive; MITF primary: inactive

What do the screens show for `Cn1cc(S(=O)(=O)N2CCCC2)cc1C(=O)N1CCc2ccccc2C1`?
FBW7 activator: inactive; GPR151 ag: inactive; TEAD-YAP inh: inactive; MITF primary: inactive

What do the screens show for `C=CCn1c(C)cc(C(=O)CSc2nnc(N)s2)c1C`?
FBW7 activator: inactive; GPR151 ag: inactive; TEAD-YAP inh: 39; MITF primary: inactive

How did CONC(=O)c1cnc2scc(-c3cccc(OC)c3)n2c1=O do in these assays?
FBW7 activator: inactive; GPR151 ag: inactive; TEAD-YAP inh: inactive; MITF primary: inactive

Results for CS(=O)(=O)N(CC(N)=O)c1cccc([N+](=O)[O-])c1 ?
FBW7 activator: inactive; GPR151 ag: inactive; TEAD-YAP inh: inactive; MITF primary: inactive

Results for O=C(NCc1ccccc1)C(=Cc1cccc(O)c1)C(=O)NCc1ccccc1 ?
FBW7 activator: inactive; GPR151 ag: inactive; TEAD-YAP inh: 35.4; MITF primary: inactive

Results for Cc1ccc(C)c(-n2c3nc(=O)[nH]c(=O)c-3cc3cc([N+](=O)[O-])ccc32)c1 ?
FBW7 activator: inactive; GPR151 ag: inactive; TEAD-YAP inh: 56.9; MITF primary: inactive

What do the screens show for `CCc1nnc2n1N=C(c1ccc3c(c1)OCCO3)CS2`?
FBW7 activator: inactive; GPR151 ag: inactive; TEAD-YAP inh: 51; MITF primary: inactive
